Activity calls are given as the source filed them. Unless noted, no rule for the calls is given here.
Assays:
[1] = A549 cell viability effects, profiling panel, calcein-AM fluorescence, 48 h, basal (AID 1162); conditions: higher = more signal; also: test concentration not given here
[2] = adipocyte viability effects, profiling panel, cell-based, 3T3-L1 adipocytes, calcein-AM fluorescence, 48 h, basal (AID 1163); conditions: 3T3-L1 adipocytes viability, higher = more signal; also: test concentration not given here
[3] = HepG2 cell viability effects, profiling panel, calcein-AM fluorescence, 48 h, basal (AID 1164); conditions: higher = more signal; also: test concentration not given here
[4] = MM1S cell viability effects, profiling panel, calcein-AM fluorescence, 48 h, basal (AID 1165); conditions: higher = more signal;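 also: viability of MM1S multiple myeloma cells under basal unstimulated conditions; test concentration not given here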
[5] = basal RPMI8226 viability, no added stimulus, profiling panel, cell-based, calcein-AM fluorescence, 48 h, PK04 Diversity Set (AID 1166); conditions: RPMI8226 myeloma viability, higher = more signal;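 also: cells grown under basal conditions without added stimulus; test concentration not given here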
[6] = basal HepG2 mitochondrial membrane potential changes, profiling panel, cell-based, JC-1 fluorescence, 24 h, 100 nL compound (AID 1167); conditions: higher = more signal; also: test concentration not given here
[7] = basal 3T3-L1 adipocyte mitochondrial potential changes, profiling panel, cell-based, JC-1 fluorescence, 3T3-L1 adipocytes, 24 h, 100 nL compound (AID 1168); conditions: JC-1 mitochondrial fluorescence, higher = more signal, called active from +8 up or from −8 down; also: test concentration not given here
[8] = basal RPMI8226 mitochondrial membrane potential changes, profiling panel, cell-based, JC-1 fluorescence, 24 h, 100 nL compound (AID 1169); conditions: RPMI8226 myeloma, JC-1 mitochondrial potential fluorescence, higher = more signal; also: test concentration not given here
[9] = basal MM1S mitochondrial membrane potential changes, profiling panel, cell-based, JC-1 fluorescence, 24 h, 100 nL compound (AID 1170); conditions: higher = more signal; also: test concentration not given here
[10] = A549 lung cancer cell viability effects, profiling panel, resazurin fluorescence, 24 h, PK04 Diversity Set (AID 1171); conditions: higher = more signal, called active from +8 up or from −8 down; also: test concentration not given here
[11] = HepG2 liver cancer cell viability effects, profiling panel, resazurin fluorescence, 24 h, PK04 Diversity Set (AID 1172); conditions: higher = more signal; also: test concentration not given here
[12] = basal S. cerevisiae growth modulation, no modifier, primary screen, OD600, strain BY4716, 24 h, basal condition (AID 1173); conditions: OD600, 24 h, higher = more signal, called active from +8 up or from −8 down
[13] = MM1S myeloma cell viability, profiling panel, resazurin fluorescence, basal, 24 h, PK04 Diversity Set (AID 1174); conditions: higher = more signal, called active from +8 up or from −8 down;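 also: MM1S multiple myeloma cell line; test concentration not given here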
[14] = target: Dihydroorotate dehydrogenase (quinone), mitochondrial (Plasmodium falciparum (isolate 3D7)) (UniProt Q08210); assay: PfDHODH enzyme inhibitors, primary screen, biochemical, C-terminal His tag, absorbance 600 nm (AID 1175); conditions: DCIP absorbance 600 nm, higher = more signal, called active from +8 up or from −8 down;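 also: recombinant parasite enzyme with a five histidine tag at its C terminus; test concentration not given here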
Chain of Dihydroorotate dehydrogenase (quinone), mitochondrial (Plasmodium falciparum (isolate 3D7)) (Q08210 whole entry, looked up): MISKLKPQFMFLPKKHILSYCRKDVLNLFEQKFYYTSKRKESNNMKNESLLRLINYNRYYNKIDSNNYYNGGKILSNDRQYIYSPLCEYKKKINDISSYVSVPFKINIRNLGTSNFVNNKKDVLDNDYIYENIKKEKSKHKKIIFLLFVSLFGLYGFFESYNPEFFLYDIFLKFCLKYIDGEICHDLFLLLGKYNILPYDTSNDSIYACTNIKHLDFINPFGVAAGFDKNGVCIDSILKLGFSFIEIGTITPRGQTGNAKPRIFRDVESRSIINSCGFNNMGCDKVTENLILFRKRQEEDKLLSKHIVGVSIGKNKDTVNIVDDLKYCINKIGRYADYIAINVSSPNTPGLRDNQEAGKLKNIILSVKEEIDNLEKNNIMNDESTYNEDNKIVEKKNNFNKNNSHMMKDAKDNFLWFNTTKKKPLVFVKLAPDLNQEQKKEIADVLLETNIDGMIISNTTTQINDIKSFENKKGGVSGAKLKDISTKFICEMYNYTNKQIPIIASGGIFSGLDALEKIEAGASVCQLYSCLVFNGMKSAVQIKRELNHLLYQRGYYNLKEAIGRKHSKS

[15] = P. aeruginosa biofilm formation inhibitors, primary screen, strain PAO1, LB-PBS medium, absorbance 600 nm (AID 1176); also: test concentration not given here; conditions: P. aeruginosa PAO1 growth/biofilm, A600, 12 h; higher = more signal
[16] = S. cerevisiae RM11-1a growth modifiers, primary screen, strain RM11-1a, OD600, basal, 24 h (AID 1177); conditions: OD600, 24 h, higher = more signal, called active from +8 up or from −8 down;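 also: cultures grown under basal conditions with no added stressor; test concentration not given here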
[17] = E. coli acrAB mutant growth effects, primary screen, E. coli filamentation inducers, strain DRC39, OD650, 24 h (AID 1178); conditions: higher = more signal, called active from +8 up or from −8 down;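 also: growth measured as culture turbidity by optical density at 650 nm; test concentration not given here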
[18] = E. coli acrAB mutant growth effects, primary screen, E. coli filamentation inducers, strain DRC39, OD650, 48 h (AID 1179);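 also: screen aims at cell division blockers that make cells filament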; conditions: E. coli DRC39 delta-acrAB growth, higher = more signal, called active from +8 up or from −8 down
[19] = RPMI8226 myeloma cell viability, profiling panel, resazurin fluorescence, basal, 24 h, PK04 Diversity Set (AID 1180); conditions: higher = more signal;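 also: RPMI8826 multiple myeloma cell line at 5000 cells per well; test concentration not given here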
[20] = target: E3 ubiquitin-protein ligase XIAP (Homo sapiens) (UniProt P98170); assay: XIAP binders, primary screen, biophysical, small-molecule microarray, fluorescence 635 nm (AID 1181); conditions: small-molecule microarray binding, higher = more signal;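 also: score merges 667 nm emission and signal to noise over triplicate slides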
Chain of E3 ubiquitin-protein ligase XIAP (Homo sapiens) (P98170 whole entry, looked up): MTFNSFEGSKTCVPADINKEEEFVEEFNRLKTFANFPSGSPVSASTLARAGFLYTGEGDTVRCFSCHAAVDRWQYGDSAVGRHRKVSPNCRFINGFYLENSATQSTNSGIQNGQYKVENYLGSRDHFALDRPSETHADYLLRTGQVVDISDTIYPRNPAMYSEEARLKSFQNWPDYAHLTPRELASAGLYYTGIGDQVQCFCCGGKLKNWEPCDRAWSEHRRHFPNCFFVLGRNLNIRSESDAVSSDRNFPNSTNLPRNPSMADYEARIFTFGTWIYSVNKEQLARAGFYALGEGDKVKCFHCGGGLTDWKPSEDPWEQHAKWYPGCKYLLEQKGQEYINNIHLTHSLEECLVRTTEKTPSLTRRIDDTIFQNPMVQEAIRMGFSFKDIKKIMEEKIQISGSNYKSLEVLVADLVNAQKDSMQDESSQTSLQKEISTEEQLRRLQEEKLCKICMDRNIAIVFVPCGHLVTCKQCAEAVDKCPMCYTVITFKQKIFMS

SMILES: C[C@H]1NC(=O)C([C@@H](C)OCc2ccccc2)NC(=O)[C@@]23C(=O)N[C@@H](Cc4ccccc4)C2[C@H](C)[C@@]2(C)O[C@H]2C3/C=C/CC/C=C/CNC1=O (stereo not given in full)
- z-score [1]: 0.33
- z-score [2]: 0.221
- z-score [3]: 0.456
- z-score [4]: -0.728
- z-score [5]: -1.2
- z-score [6]: 2.67
- z-score [7]: 0.434 (inactive)
- z-score [8]: 0.452
- z-score [9]: 1.84
- z-score [10]: -0.757 (inactive)
- z-score [11]: -1.3
- z-score [12]: -0.782 (inactive)
- z-score [13]: 0.737 (inactive)
- composite z-score [14]: 0.855 (inactive)
- z-score [15]: -0.766 (inactive)
- z-score [16]: 0.604 (inactive)
- z-score [17]: 1.36 (inactive)
- z-score [18]: 0.336 (inactive)
- z-score [19]: 0.189
- composite z-score [20]: 0.13

SMILES: C=CC[C@@]1(C(=O)NCC(O)CO)N=C(c2ccc(OCCCO)cc2)O[C@@H]1c1ccccc1 (stereo not given in full)
- z-score [1]: 0.183
- z-score [2]: 1.07
- z-score [3]: -0.412
- z-score [4]: 0.281
- z-score [5]: -0.561
- z-score [6]: -0.152
- z-score [7]: 0.622 (inactive)
- z-score [8]: 0.49
- z-score [9]: 1.18
- z-score [10]: 0.295 (inactive)
- z-score [11]: 0.483
- z-score [12]: -2.05 (inactive)
- z-score [13]: 0.552 (inactive)
- composite z-score [14]: 0.358 (inactive)
- z-score [15]: -0.223 (inactive)
- z-score [16]: -0.108 (inactive)
- z-score [17]: 2.08 (inactive)
- z-score [18]: 0.196 (inactive)
- z-score [19]: 0.934
- composite z-score [20]: -0.0374

SMILES: CO[C@H]1O[C@H](CO)[C@@H](OC(=O)c2ccc(Br)cc2)[C@@H]2OC(=O)[C@H](Cc3cccc(Br)c3)C/C=C/C[C@@H](Cc3cccc(Br)c3)C(=O)O[C@@H]12
- z-score [1]: -0.0692
- z-score [2]: 1.09
- z-score [3]: -0.542
- z-score [4]: -1.82
- z-score [5]: -3.5
- z-score [6]: -3.52
- z-score [7]: -0.442 (inactive)
- z-score [8]: 0.229
- z-score [9]: -0.698
- z-score [10]: -0.932 (inactive)
- z-score [11]: -0.673
- z-score [12]: -0.611 (inactive)
- z-score [13]: -0.402 (inactive)
- composite z-score [14]: -0.71 (inactive)
- z-score [15]: 0.566 (inactive)
- z-score [16]: 0.393 (inactive)
- z-score [17]: 0.198 (inactive)
- z-score [18]: 0.188 (inactive)
- z-score [19]: -1.47
- composite z-score [20]: -0.0663

SMILES: CCCNC(=O)[C@@H]1c2ccccc2C(=O)N(CC23CC4CC(CC(C4)C2)C3)[C@H]1c1ccc(CO)cc1
- z-score [1]: -0.242
- z-score [2]: 0.487
- z-score [3]: 0.275
- z-score [4]: -0.671
- z-score [5]: -2.49
- z-score [6]: 1.81
- z-score [7]: -0.0153 (inactive)
- z-score [8]: -0.236
- z-score [9]: 0.141
- z-score [10]: 0.704 (inactive)
- z-score [11]: -0.411
- z-score [12]: -0.774 (inactive)
- z-score [13]: 0.411 (inactive)
- composite z-score [14]: 0.627 (inactive)
- z-score [15]: 0.718 (inactive)
- z-score [16]: 0.987 (inactive)
- z-score [17]: -0.0494 (inactive)
- z-score [18]: -0.501 (inactive)
- z-score [19]: 0.748
- composite z-score [20]: 1.94

SMILES: CC(C)C[C@@H]1NC(=O)[C@@]23C(=O)N[C@@H](Cc4ccccc4)C2[C@H](C)[C@@]2(C)O[C@H]2C3/C=C/C/C=C\CNC(=O)[C@@H]2CCCN2C1=O (stereo not given in full)
- z-score [1]: -0.486
- z-score [2]: 0.0971
- z-score [3]: -0.809
- z-score [4]: -0.641
- z-score [5]: 0.219
- z-score [6]: -0.00843
- z-score [7]: 0.568 (inactive)
- z-score [8]: 0.548
- z-score [9]: -0.491
- z-score [10]: -0.023 (inactive)
- z-score [11]: -0.462
- z-score [12]: -0.47 (inactive)
- z-score [13]: 0.17 (inactive)
- composite z-score [14]: -0.487 (inactive)
- z-score [15]: 0.577 (inactive)
- z-score [16]: -0.0014 (inactive)
- z-score [17]: -0.536 (inactive)
- z-score [18]: -0.146 (inactive)
- z-score [19]: -0.39
- composite z-score [20]: -0.207

SMILES: O=C(C=C(CC(O)c1cccc(Cl)c1)OCCF)OCCF (stereo not given)
- z-score [1]: 0.595
- z-score [2]: 0.642
- z-score [3]: 0.989
- z-score [4]: 0.947
- z-score [5]: -0.667
- z-score [6]: 0.586
- z-score [7]: 0.869 (inactive)
- z-score [8]: 0.0309
- z-score [9]: -0.273
- z-score [10]: 0.135 (inactive)
- z-score [11]: -0.0453
- z-score [12]: -1.47 (inactive)
- z-score [13]: 0.0592 (inactive)
- composite z-score [14]: -2.48 (inactive)
- z-score [15]: -0.777 (inactive)
- z-score [16]: -1.33 (inactive)
- z-score [17]: -0.0441 (inactive)
- z-score [18]: 1.04 (inactive)
- z-score [19]: 0.335
- composite z-score [20]: 0.237

SMILES: CC[C@@H]1[C@@H]2C3C(=O)N(CC)C(=O)C3CC(=O)[C@@H]2[C@H](c2ccc(C)cc2)N1S(=O)(=O)c1ccc(C)cc1 (stereo not given in full)
- z-score [1]: 0.63
- z-score [2]: 0.552
- z-score [3]: 0.769
- z-score [4]: -0.639
- z-score [5]: -1.6
- z-score [6]: 0.601
- z-score [7]: 0.0417 (inactive)
- z-score [8]: -0.227
- z-score [9]: -1.59
- z-score [10]: -0.195 (inactive)
- z-score [11]: -0.107
- z-score [12]: -1.67 (inactive)
- z-score [13]: -1.27 (inactive)
- composite z-score [14]: -0.415 (inactive)
- z-score [15]: 0.409 (inactive)
- z-score [16]: -1.13 (inactive)
- z-score [17]: 0.694 (inactive)
- z-score [18]: 1.26 (inactive)
- z-score [19]: 0.887
- composite z-score [20]: -0.0962

SMILES: Cc1ccccc1C(O)C1C=CC2C(=O)N(Cc3ccccc3)C(=O)C2N1n1cnnc1 (stereo not given)
- z-score [1]: -1.2
- z-score [2]: 0.194
- z-score [3]: -0.734
- z-score [4]: -0.742
- z-score [5]: 0.0991
- z-score [6]: -0.406
- z-score [7]: 0.525 (inactive)
- z-score [8]: -0.0549
- z-score [9]: -0.806
- z-score [10]: 0.0882 (inactive)
- z-score [11]: 1.09
- z-score [12]: 0.232 (inactive)
- z-score [13]: -0.562 (inactive)
- composite z-score [14]: -0.407 (inactive)
- z-score [15]: 0.726 (inactive)
- z-score [16]: -0.226 (inactive)
- z-score [17]: -0.197 (inactive)
- z-score [18]: 0.208 (inactive)
- z-score [19]: -0.408
- composite z-score [20]: -0.184
